Where “and” joins values, the source holds several entries; their conditions need not be identical. Identical values can stand only once. This is part of a sample that, as a whole, favours compounds with a hit. Of some 83,000 tested, about 20% had one in any assay.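 Results are percent growth after 48 hours of single-concentration exposure. 100 means growth as in untreated cells, lower positive values show inhibition; negative values down to -100 show cell death.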 Calls of active or inactive are those of the source. Rule for the calls: active = growth percent below 10; inactive = the rest.

This experiment deals with HL-60(TB) leukemia. Briefly: NCI-60 one-dose screen, 48 h (100 = growth as untreated, 0 = no growth, -100 = all killed). The conditions noted are these: 10 µM unless noted.
`O=C(/C=C/c1ccccc1)Oc1ccc(/C=C/c2cc(OC(=O)/C=C/c3ccccc3)cc(OC(=O)/C=C/c3ccccc3)c2)cc1`: the growth was 93% (inactive).

On to `Nc1c(C(=O)Nc2ccccc2C(F)(F)F)sc2nc3c(cc12)CCC3`, for which the growth was 86.8% (inactive).

For the molecule `CCOC(=O)CSc1ncnc2c1c(-c1ccccc1)c(-c1ccccc1)n2-c1ccc(C)cc1`, the growth was 55.9% (inactive). Regarding `CCCCCCCCCCCCCCCCNC(=O)Nc1ccc(C)c(NC(=O)NCCCCCCCCCCCCCCCC)c1`, the growth is 98.8% (inactive). As for `COc1cccc(-c2nc3sccn3c2-c2ccnc(NCCCNS(=O)(=O)c3ccccc3)n2)c1`, the growth was 39.9% (inactive). Take `O=C(c1ccccc1)C(CN1CCOCC1)c1ccccc1` (stereo not given): the growth was 12.2% (inactive). Turning to `COc1ccc(C(=O)COC(=O)[C@H](C[Se][Se]C[C@H](NC(=O)c2ccc(Br)cc2F)C(=O)OCC(=O)c2ccc(OC)cc2)NC(=O)c2ccc(Br)cc2F)cc1`, the growth is 2.8% (active). As for `C/C(=C\CCc1ccoc1)CC/C=C(\C)CCCC1COC(=O)C1` (stereo not given), the growth is 95.8% (inactive). In the case of `O=S(=O)(c1ccc(NC(=S)NC23CC4CC(CC(C4)C2)C3)cc1)N1CCCCC1`, the growth is -29.2% (active). As for `O=C(O)c1ccc(S(=O)(=O)O)cc1`, the growth was 115% (inactive). Consider `C[C@H](c1nc2ccc(N)cc2[nH]1)[C@H]1CC[C@H]2[C@@H]3CCC4=CC(=O)CC[C@]4(C)[C@H]3CC[C@]12C`, for which the growth is -50.2% (active). On to `Cc1ccc(Nc2nc(N)c3ccccc3n2)cc1Cl`, for which the growth was 78.2% (inactive). Regarding `Nc1nc(=S)c2[nH]cnc2[nH]1`, the growth was 13.9% (inactive) and -13.4% (active). Consider `Cc1ccc(C)c2c1sc1nc3nc4sc5ccccc5n4c(=N)c3c(=O)n12`, for which the growth is 89% (inactive). On to `COc1ccc(-c2nn(-c3ccccc3)cc2/C=C2/SC(=S)N(C)C2=O)cc1`, for which the growth was 95.8% (inactive). As for `O=C1CSC2=NCCN12`, the growth is 106% (inactive) and 86.3% (inactive). With `C=C(C)[C@@H]1CC[C@]2(C(=O)NCC(=O)OC)CC[C@]3(C)[C@H](CC[C@@H]4[C@@]5(C)Cc6c([nH]c7ccccc67)C(C)(C)[C@@H]5CC[C@]43C)[C@@H]12` the figure was 64.8% (inactive); with `CCN(CC)CCCC(CNc1ccnc2cc(Cl)ccc12)c1ccc(Cl)cc1` (stereo not given), -40.4% (active) and -71% (active); with `N=C(N=C(N)N)N1CCOCC1`, 100% (inactive) and 99.1% (inactive).

For `CSc1nc(NCCO)c(C#N)c(-c2cccc(N)c2)n1`, the growth is 96.1% (inactive). With `COc1ccc(-c2nnc(SCC(=O)c3ccc(Cl)cc3)o2)cc1` the figure was 108% (inactive); with `Clc1ccc2c(c1)C(N1CCNCC1)=Nc1ccccc1O2`, 50.7% (inactive); with `Cc1nc2ccccc2c(/C=C/c2ccc(Cl)cc2)c1C(=O)/C=C/c1ccc(F)cc1`, -7.94% (active). Regarding `N#Cc1c(-c2ccccc2)nc(SCC2CO2)nc1N1CCOCC1` (stereo not given), the growth is 63.7% (inactive). Regarding `CCN(C(=O)N1CCN(c2cc3c(cc2F)c(=O)c(C(=O)O)cn3C2CC2)CC1)c1nc(-c2ccc(Cl)cc2)cs1`, the growth is -27.1% (active). With `Cc1cc(Nc2cccc(C(F)(F)F)c2)n2c(nc3ccccc32)c1C#N`, the growth was 31.8% (inactive). The value for `COC(=O)CCOc1ccccc1` was 102% (inactive); that for `COc1ccc(C(=O)COc2ccc(/C=C3\Oc4ccccc4C3=O)cc2)cc1` was 76% (inactive); that for `Cn1c(-c2ccc(Br)cc2)c(O)c(=O)c2c(F)cccc21` was 122% (inactive). On to `O=C(Nc1ccc(Cl)cc1)c1cc2ccccc2cc1O`, for which the growth is -8.5% (active) and -29.4% (active).

Regarding `CN1C(=O)/C(=C/c2nc(-c3cccc(F)c3)n3ccccc23)c2ccccc21`, the growth was 92.6% (inactive). For `COc1cc(/C=C2\Oc3cc(OCCCN4CCCC4)ccc3C2=O)cc(OC)c1`, the growth is 72.5% (inactive). As to `Nc1nc(=S)c2ncn(C3OC(CO)C(O)C3O)c2[nH]1` (stereo not given), the growth is 96.4% (inactive) and 21.3% (inactive). With `O=C(O)CC(Cl)C(Cl)CC(=O)O` (stereo not given) the figure was 99.5% (inactive).

Consider `CCN1CCN(C(=O)[C@]23CCC(C)(C)C[C@H]2C2=CC[C@@H]4[C@@]5(C)CC/C(=N/O)C(C)(C)[C@@H]5CC[C@@]4(C)[C@]2(C)CC3)CC1`, for which the growth was -9.73% (active). As to `OCc1cnccc1NC12CC3CC(CC(C3)C1)C2`, the growth was 85.3% (inactive). With `CCOC(=O)c1[nH]c(C)c(C(=O)OCc2ccccc2C#N)c1C`, the growth was 86.6% (inactive). `CCCCCCCCCCCCCCCC(=O)N1CCN(C)CC1`: the growth was 47.3% (inactive). As to `O=C(CCl)N1CCCc2ccccc21`, the growth is 93.3% (inactive).

Take `CCCCCn1sc(=O)n(Cc2ccc(CNC(=O)C(C)c3ccc(CC(C)C)cc3)cc2)c1=O` (stereo not given): the growth was 102% (inactive) and -34.5% (active).

For the origin of these results see PubChem BioAssay (NCI).
